Screening results deposited in PubChem BioAssay by The Scripps Research Institute Molecular Screening Center.
OPRM1-OPRD1 ag: OPRM1-OPRD1 heterodimerization agonism; P35372+P41143; cells, luminescence; activation, % at 9.3 µM; 0.3% of 340,000 active; AID 504326; in the data active means activation above about 18%;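 further: 0% = vehicle-treated cells and 100% = reference agonist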
HTR5A ag: activates human HTR5A in OPRM1-OPRD1 agonist counter-screen. P47898. HTR5A agonist assay, luminescence, cell-based. activation, % at 9.3 µM. 0.61% of 340,000 active. AID 504692; in the data active means activation mostly above about 9.5%, no sharp cut-off; inactive means mostly below about 7.6%;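 further: 0% = cells with vehicle only and 100% = reference agonist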
Target sequence (P47898 whole entry, looked up): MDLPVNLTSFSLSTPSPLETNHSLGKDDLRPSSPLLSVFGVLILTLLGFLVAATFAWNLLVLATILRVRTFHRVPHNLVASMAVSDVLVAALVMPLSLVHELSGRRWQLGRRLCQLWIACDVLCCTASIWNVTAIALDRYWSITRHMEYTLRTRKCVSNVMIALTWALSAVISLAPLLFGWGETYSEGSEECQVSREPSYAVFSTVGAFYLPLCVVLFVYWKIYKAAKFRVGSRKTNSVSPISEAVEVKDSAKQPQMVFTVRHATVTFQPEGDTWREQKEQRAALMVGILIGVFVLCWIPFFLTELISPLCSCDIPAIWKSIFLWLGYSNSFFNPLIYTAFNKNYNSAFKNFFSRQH
HTR5A inv ctr: HTR5A inverse agonism, opioid heterodimer counter-screen | AID 504634 | 0.083% of 340,000 active | inhibition, % at 9.3 µM | P47898 | HTR5A cell line, luminescence; in the data active means inhibition mostly above about 23%, no sharp cut-off; inactive means mostly below about 18%;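 further: 0% = cells with DMSO and 100% = no-cell wells with DMSO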
MOR-DOR inv ag-1: inverse agonist of human OPRM1-OPRD1 heterodimerization | P35372+P41143 | cell-based MOR-DOR heterodimer luminescence, inverse agonism | inhibition, % at 9.3 µM | 0.21% of 340,000 active | AID 504357; in the data active means inhibition above about 22%, passing the limit was not always enough;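 further: 0% = cells with DMSO and 100% = wells without cells with DMSO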
MOR-DOR inv ag-2: inverse agonist of OPRM1-OPRD1 heterodimerization in HTR5A counter-screen; shares compounds with HTR5A inv ctr; 190 tested, under 10 active; U2OS counter-screen cells, complementation luminescence; AID 504912; inhibition, % at 9.3 µM;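 further: 0% = cells with DMSO and 100% = wells without cells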
HTR5A inv confrm: confirmation of human HTR5A inverse agonists; shares compounds with HTR5A inv ctr; inhibition, % at 9.3 µM; 190 tested, under 10 active; HTR5A-expressing cells, inverse agonism, luminescence;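 further: 0% = cells with DMSO and 100% = no cells with DMSO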
Starred values were filed as active, the others as inactive; i = inactive; x = no result shown. A selection: hits, their analogues and other compounds. The true share with any hit is near 1.1%. Unless noted, how the calls were made is not given here.

SMILES	OPRM1-OPRD1 ag	HTR5A ag	HTR5A inv ctr	MOR-DOR inv ag-1	MOR-DOR inv ag-2	HTR5A inv confrm
CC(=O)N1CCc2c(sc(NC(=O)c3ccc([N+](=O)[O-])o3)c2C#N)C1	6.2	-13.0	32.3*	-40.4	24.0	-5.3
O=C(O)c1cccc(N/N=C(\N=Nc2ccccc2)c2ccccc2)c1	-4.5	-0.7	24.1	25.0	x	x
Cc1nnc(NC(=O)CSc2nccn2C)s1	-0.2	0.9	-6.0	1.4	x	x
Cc1cccc(C)c1NC(=O)CN(C)C(=O)C(c1ccccc1)c1ccccc1	0.7	-6.4	18.0	-5.0	x	x
CCOC(=O)C1=C(O)/C(=C/c2ccc(-c3ccccc3C(=O)O)o2)SC1=Nc1ccc(OC)cc1	-4.8	-0.6	8.3	19.9	x	x
S=C(NNc1ccnc2cc(Cl)ccc12)Nc1ccccc1Cl	4.5	1.9	-28.7	-23.4	x	x
Cc1ccc2nc(NC(=O)Cc3cccs3)sc2c1	3.0	1.4	-24.1	-15.8	x	x
O=C(NC(c1ccc(Cl)cc1)c1cc(Cl)c2cccnc2c1O)c1cccnc1 (configuration not stated)	-0.9	-11.3	30.4*	5.5	-0.1	-8.9
CCCN1Cc2cccc(C(=O)NCc3ccccc3OC)c2C1=O	-1.6	3.1	37.0*	9.6	-236.3	-40.8
O/C(=C\c1ccc2ccccc2n1)c1ccncc1	-2.5	0.5	-9.0	14.3	x	x
COc1cccc(C2CCCCN2Cc2nc(-c3ccc(C)o3)oc2C)c1 (configuration not stated)	-1.9	3.7	-10.0	9.8	x	x
COc1ccc(C(=O)Nc2ccc3c(c2)OCCO3)cc1[N+](=O)[O-]	-1.7	-2.5	6.4	10.1	x	x
Cc1cc(CNC(=O)COc2ccccc2)c2ccccc2n1	-0.7	6.1	-51.5	3.0	x	x
CC(=O)N1CCN(c2ncnc3sc(-c4ccccc4)cc23)CC1	-1.9	-1.6	4.4	8.9	x	x
CC(C)NC(=O)c1cnc(N2CCN(c3ccccn3)CC2)c2ccccc12	-0.1	4.4	44.2*	0.3	-18.3	5.0
O=c1ccc2cc(S(=O)(=O)N3CCN(c4ccccc4)CC3)ccc2[nH]1	3.7	6.5	10.8	-20.1	x	x
O=C(CCC(=O)OCC(=O)c1ccc([N+](=O)[O-])cc1)Nc1ccccc1Cl	-4.5	0.2	-17.3	23.9	x	x
Cc1sc(NC(=O)CS(=O)(=O)c2ccccc2)c(C#N)c1C	-0.7	-15.9	41.4*	4.7	-15.3	-8.4
COc1cc(NC(=O)CCCNC(=O)Cn2cnc3sc4c(c3c2=O)CCCC4)cc(OC)c1OC	3.3	10.5	-16.2	-20.8	x	x
O=C(Nc1ccccc1)C(c1ccccc1)c1ccccc1	1.7	5.2	-20.6	-9.2	x	x
COc1ccc(Cl)cc1C(=O)NNC(=O)COC(=O)CCN=C1NS(=O)(=O)c2ccccc21	-5.6	-29.2	71.3*	29.0	-19.9	-137.9
N#CCCN=C(NS(=O)(=O)c1ccccc1)c1ccccc1	-0.2	-7.7	21.9*	1.5	-13.3	-18.3
CC(C)C[C@@H](CO)N1CCN(Cc2cccnc2)CCC1=O	-1.6	-9.7	28.5*	9.0	-7.9	-5.0
COC(=O)/C(C#N)=C/c1c(N2CCN(Cc3ccc4c(c3)OCO4)CC2)nc2c(C)cccn2c1=O	-1.7	-2.5	29.5	8.9	x	x
CN(C)/N=C/c1cc([N+](=O)[O-])ccc1O	-1.5	-8.9	28.1*	7.8	-23.1	6.6
SMILES	OPRM1-OPRD1 ag	HTR5A ag	HTR5A inv ctr	MOR-DOR inv ag-1	MOR-DOR inv ag-2	HTR5A inv confrm
Cc1cc(C)nc(N/N=C/c2cc(Br)ccc2O)n1	2.0	-11.3	32.5*	-11.0	22.6	2.7
COc1ccc(CC(=O)Nc2cccc(-c3nnc(-c4cccc(C)c4)o3)c2)cc1OC	0.8	-11.1	-25.9	-4.4	x	x
COCCn1c(SCC(=O)NCc2ccccc2)nc2ccccc21	2.5	2.6	-7.6	-20.6	x	x
COc1ccc(C(=O)CNc2ccccc2CO)cc1	-2.9	-0.4	1.1	15.9	x	x
O=C(NCc1nnc(SCC(=O)N2CCCC2)o1)c1ccccc1	-2.9	-17.8	45.5*	11.8	i	-98.7
CCCN(CC(=O)Nc1ccccc1C)C(=O)c1ccc(-c2ccc(C(C)=O)cc2)o1	-2.5	-4.5	42.6*	13.7	-60.0	-7.6
Cc1cc(S(=O)(=O)NCc2ccc3c(c2)OCO3)ccc1F	-1.4	-4.3	-25.6	7.2	x	x
CCOC(=O)c1c(NC(=O)CSc2nc3ccccc3s2)sc(C(C)=O)c1C	0.6	2.1	-4.8	-3.5	x	x
CCc1cc2c(=O)c(-c3ccc4c(c3)OCCO4)c(C)oc2cc1OS(C)(=O)=O	-1.2	0.4	-24.2	6.0	x	x
Cc1ccc(/C=C/c2nnc(-c3ccc(C)cc3)o2)cc1	2.1	-17.9	41.6*	-12.6	-41.9	-199.0
COc1ccccc1-n1nnnc1SCC(=O)NC1CCCCC1	-1.9	-0.5	-10.2	13.3	x	x
COC(=O)c1cc(S(=O)(=O)NCC2CCN(CCc3cccs3)CC2)cn1C	-1.2	-0.1	40.7*	6.3	-21.3	-2.0
Cc1ccc2oc(/N=C(\N)NC(=O)C3CC3)nc2c1	1.6	5.8	-15.2	-8.0	x	x
CCn1ccc(C(=O)Oc2ccc(Cl)cc2)n1	0.1	2.8	13.9	-0.3	x	x
Cc1cc2nc(C3CCN(CC4COc5ccccc5O4)CC3)[nH]c2cc1C (configuration not stated)	1.8	4.4	-12.9	-10.4	x	x
Cc1ccc(Cn2nnc3c(=O)[nH]c(C4CCN(S(=O)(=O)c5ccc(C)cc5)CC4)nc32)cc1	0.3	1.3	-9.3	-1.5	x	x
COc1cc(C(CCN2CCOCC2)c2c(OC)cc(OC)c3c(-c4ccccc4)cc(=O)oc23)cc(OC)c1OC (configuration not stated)	-0.2	-4.9	16.9*	1.3	-6.8	2.2
COc1ccc(/C=C/c2ccc3cccc(O)c3n2)c(OC)c1OC	-2.6	-9.3	34.8*	12.7	-57.7	28.1
COc1cc2c(cc1NC(=O)C(C)N1CCN(S(=O)(=O)c3ccc(C)c(C)c3)CC1)oc1ccccc12 (configuration not stated)	-0.8	-0.7	1.6	4.5	x	x
CCC1(C)Cc2ccccc2-c2c1c(=O)n(-c1ccc(C)cc1)c1nnnn21 (configuration not stated)	-0.8	-0.9	39.9*	4.6	-120.0	-24.4
N#CC1=C(N)Oc2c(ccc3cccnc23)C1c1ccccc1 (configuration not stated)	-2.7	-12.1	33.1*	14.3	-6.9	4.6
CN1C(=O)/C(=C/c2cc3c(cc2Br)OCO3)NC1=S	1.6	-9.1	23.5*	-8.0	i	-4.5
CSc1ccc(/C=N/n2c(Cc3ccc(Br)cc3)n[nH]c2=S)cc1	5.8	-13.2	32.4*	-30.2	-38.7	12.6
Cn1nnc(NC(=S)NC(=O)c2cccs2)n1	-6.2	-8.8	21.2	30.6	x	x
COc1ccc(C2CC(O)(c3ccccc3)Oc3c(C)ccc(C)c32)cc1 (configuration not stated)	6.7	17.0	-16.1	-37.5	x	x
CC(C)Cn1c(-c2ccc(Br)cc2)c[nH]c1=S	-0.4	-28.4	81.2*	2.1	-109.8	0.8
CN(C)c1ccc2nc3c(=O)[nH]c(=O)nc-3n(CC(O)C(O)C(O)CO)c2c1 (configuration not stated)	-5.7	-9.1	33.2*	29.1	17.5	85.4*
OCC[C@@H]1C[C@H](O)[C@@H](O)[C@@]2(OCCCc3ccccc32)O1	0.1	-17.3	43.9*	-0.3	-5.1	2.7
